Screening results as filed in PubChem.
Shown are actives, neighbours in structure and some others; about 28% of the full set was active somewhere.
D1 allo mod – D1 CRE-luciferase signal change, two-sided – cell-based, HEK293 D1, dopamine EC30, D1 allosteric modulator project, primary screen | dopamine EC30 potentiation; actives deviate in either direction | B-score at 10 µM | D(1A) dopamine receptor (Homo sapiens), P21728 | AID 641, 2007 | hit rate 5.9% among 58,000;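 active means luminescence count or its row- and column-corrected plate score outside the 99.7% band of the plate's sample wells, on either side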
CYP2C19 activ – human CYP2C19 activators, primary screen, biochemical, luminescence. 96,000 tested, under 10 active. Cytochrome P450 2C19 (Homo sapiens), P33261. recombinant CYP2C19, luciferin-H EGE luminescence; active compounds read high; 0 = fully inhibited enzyme, 1 = untreated enzyme. activation factor at 5 µM;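 active means activation factor of at least 2 at 5 µM in the primary screen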;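 further: 0 = wells with 2.5 mM tranylcypromine and 1 = vehicle-only wells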
CYP2C9 activ – human CYP2C9 activators, primary screen, biochemical, luminescence; hit rate 1.4% among 96,000; activation factor at 5 µM; recombinant CYP2C9, luciferin-H conversion; active compounds read high; factor 1 = untreated enzyme, 0 = blocked; Cytochrome P450 2C9 (Homo sapiens), P11712; AID 1024, 2008;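 active means activation factor of 2 or more for CYP2C9 at a 5 µM dose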;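 further: 0 = sulfaphenazole-blocked wells and 1 = vehicle-only wells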
CYP2C9 inh – blockers of cytochrome P450 2C9 activity – biochemical, luminescence, ADME assay, primary screen. CYP2C9 Supersomes, luciferin-H conversion. inhibition, % at 5 µM. hit rate 20% among 96,000;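 active means blocking of liver enzyme CYP2C9 beyond about 50% at 5 µM, limit read from the data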
DAT uptake mod – changed hDAT dopamine uptake under cocaine IC80, either direction, primary screen, cocaine antagonist project, cell-based, LLC-PK1 hDAT, [14C]-dopamine uptake, MLSMR | Sodium-dependent dopamine transporter (Homo sapiens), Q01959 | LLC-PK1 hDAT cells, [14C]-dopamine uptake with cocaine IC80; actives deviate in either direction | B-score at 10 µM | hit rate 1.3% among 110,000 | AID 449768, 2010;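 active means Z score or B-score, a plate-position-corrected score, falls beyond the plate's 99.7% confidence bounds, in either direction; inactive means both scores lie inside the 99.7% bounds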;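 further: scored against the spread of the other compound wells on the same plate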
Target sequence (Q01959 whole entry, looked up): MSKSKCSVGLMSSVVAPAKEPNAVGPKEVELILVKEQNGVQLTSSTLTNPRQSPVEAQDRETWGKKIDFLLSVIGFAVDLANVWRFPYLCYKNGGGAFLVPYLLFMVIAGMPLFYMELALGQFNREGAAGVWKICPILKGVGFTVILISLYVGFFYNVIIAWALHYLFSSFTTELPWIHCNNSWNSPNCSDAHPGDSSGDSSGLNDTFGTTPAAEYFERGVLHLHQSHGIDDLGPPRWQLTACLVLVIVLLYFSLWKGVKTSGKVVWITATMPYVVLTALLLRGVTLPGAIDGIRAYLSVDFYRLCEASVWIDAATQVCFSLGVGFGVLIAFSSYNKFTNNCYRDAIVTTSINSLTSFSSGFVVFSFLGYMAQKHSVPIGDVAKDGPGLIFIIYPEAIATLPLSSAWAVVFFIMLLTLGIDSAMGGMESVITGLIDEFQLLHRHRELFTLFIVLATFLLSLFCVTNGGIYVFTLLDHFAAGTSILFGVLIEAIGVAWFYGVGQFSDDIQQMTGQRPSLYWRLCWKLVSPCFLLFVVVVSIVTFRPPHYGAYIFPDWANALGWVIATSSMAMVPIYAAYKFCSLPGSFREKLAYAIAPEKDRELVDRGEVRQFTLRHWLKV
CYP2C19 inh – blockers of cytochrome P450 2C19 activity – biochemical, luminescence, ADME assay, primary screen; AID 778, 2007; inhibition, % at 5 µM; CYP2C19 Supersomes, luciferin-H EGE luminescence, 30 min; hit rate 21% among 96,000;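 active means CYP2C19 inhibition above a set limit at 5 µM in the primary screen, cut at about 50% in these data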;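 further: plate controls were negative control wells for no effect and 2.5 mM tranylcypromine positive control for full effect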
* marks the source's active call; other numbers are inactive results; nt = no result shown.

SMILES | D1 allo mod | CYP2C19 activ | CYP2C9 activ | CYP2C9 inh | DAT uptake mod | CYP2C19 inh
COc1ccc(C2C(C#N)=C(N)Oc3c2c(C)nn3-c2ccccc2)cc1Cn1nc(C)c([N+](=O)[O-])c1C (stereo not drawn) | nt | 0.7 | 0.2 | 85* | -0.49 | 31
CC(C)C(c1nnnn1Cc1ccc(F)cc1)N1CCN(C(=O)c2ccco2)CC1 (stereo not drawn) | -0.54 | 0.5 | 0.4 | 62* | -0.18 | 50*
CCOc1ccc(CCNS(=O)(=O)c2c(C)n[nH]c2C)cc1OCC | 1.2 | 0.9 | 0.8 | 20 | -1.1 | 8
Cn1c(SCC(=O)NCc2ccc3c(c2)OCO3)nnc1-c1cc2ccccc2cc1O | -0.02 | nt | nt | nt | 1.1 | nt
CCCC(=O)Nc1ccc(C(=O)Nc2nc(CC(=O)OCC)cs2)cc1 | nt | 0.7 | 0.6 | 41 | -0.2 | 27
CC(C)N(CCNC(=O)c1cn(C)c2ccc(S(=O)(=O)N(C)C)cc2c1=O)Cc1ccccc1 | -0.79 | 0.9 | 0.5 | 51* | 1.3 | 11
CCCCn1ccnc1C(=O)c1cc(S(=O)(=O)N2CCOCC2)ccc1C | nt | 0.4 | 0.3 | 69* | -0.95 | 60*
CCn1cc(C(=O)NC2CCc3ccccc32)c(=O)c2ccc(C)nc21 (stereo not drawn) | 0.22 | 0.8 | 1.1 | -6 | -0.047 | 24
COc1ccccc1S(=O)(=O)Cc1ccc(C(=O)NC(C)c2ccc3c(c2)OCCO3)o1 (stereo not drawn) | -1 | 0.5 | 0.4 | 62* | 0.98 | 52*
CCOC(=O)CC(=O)CSCC(=O)Nc1ccc(C)cc1 | -0.52 | 0.5 | 0.7 | 30 | -0.47 | 54*
COc1ccc(-c2noc(C3CCCN(C(=O)c4cccs4)C3)n2)cc1 (stereo not drawn) | -0.57 | 0.1 | 0.1 | 89* | 2 | 85*
CC(C)Cc1nc(NCCN2CCOCC2)c(C#N)c2c1COC(C)(C)C2 | nt | 0.1 | 0.2 | 79* | 0.29 | 88*
Cc1cccc(NC(=O)CSc2nc(COc3ccccc3)nc3ccccc23)c1C | nt | 0.6 | 0.1 | 90* | 1.4 | 39
CC1(C)CC(=O)C2=C(C1)OC(N)=C(C#N)C21C(=O)N(CN2CCOCC2)c2ccccc21 (stereo not drawn) | nt | 1 | 0.7 | 26 | 0.01 | 2
COc1ccc(OC)c(N2C(=O)CC(C(C)c3ccccc3)C2=O)c1 (stereo not drawn) | -0.51 | 0.3 | 0.8 | 19 | -0.12 | 66*
C/C(=N/O)c1ccccn1 | nt | nt | nt | nt | -4.6* | nt
Cc1ccc(CNC(=O)CSc2nc3ccccc3c3nc(C)nn23)cc1 | nt | 0.8 | 2* | -98 | 0.19 | 23
COc1ccccc1CN(C(=O)c1ccco1)C(C(=O)NC1CCCC1)c1ccncc1 (stereo not drawn) | nt | 0.4 | 0.6 | 42 | 1 | 63*
CC(C)c1ccc(CC(C)C2C3=C(CCCC3=O)OC3=C2C(=O)CCC3)cc1 (stereo not drawn) | nt | 0 | 0 | 97* | 0.35 | 99*
CC[C@H](C)[C@@H](NC(=O)O[C@@H]1C(=O)c2cc(Br)ccc2O[C@H]1c1cccc(OC)c1)C(=O)OC | nt | nt | nt | nt | 0.099 | nt
O=C1C2CC=CCC2C(=O)N1Cc1ccccc1 (stereo not drawn) | nt | nt | nt | nt | -1.1 | nt
Cc1ccccc1C1NS(=O)(=O)N=C1N (stereo not drawn) | nt | 1 | 0.9 | 12 | -0.91 | 1
O=C(NC1CCCCCC1)C1CCN(C(=O)Cc2ccccc2)CC1 | 0 | 0.9 | 0.8 | 16 | 0.85 | 6
C[C@H]1C=C(C(=O)O)O[C@@H](OCc2ccc(CO)cc2)C1 | nt | nt | nt | nt | -1.2 | nt
Cc1c(S(=O)(=O)N2CCOCC2)c(=O)n(C)c(=O)n1C | nt | 0.9 | 1 | 1 | -0.1 | 10
SMILES | D1 allo mod | CYP2C19 activ | CYP2C9 activ | CYP2C9 inh | DAT uptake mod | CYP2C19 inh
Cc1c(CCC#N)c(N2CCCCC2)n2c(nc3ccccc32)c1C#N | 3 | nt | nt | nt | nt | nt
Cc1cc2c(N=O)c(NO)ccc2[nH]1 | -0.73 | 0.7 | 0.5 | 46 | 0.23 | 26
Cn1c(-c2ccc3ccccc3n2)nc2cnccc21 | -0.91 | 0.1 | 0.5 | 54* | -0.46 | 88*
O=C(Oc1ccc(Cl)cc1N1C(=O)CCC1=O)c1ccco1 | -0.021 | 0.9 | 0.9 | 6 | -1.3 | 11
Cc1cccc(C)c1OC(=O)CN(c1ccc(Cl)cc1)S(C)(=O)=O | nt | 1 | 0.8 | 15 | 0.32 | -1
O=C1c2ccccc2NC(c2ccc3c(c2)OCO3)N1O (stereo not drawn) | -0.57 | 0.8 | 0.8 | 16 | -0.52 | 17
CS(=O)(=O)N1CCN(C(=O)c2ccccc2F)CC1 | 0.054 | 0.4 | 1.1 | -9 | 0.055 | 57*
CCOC(=O)c1ccc(NC(=O)C2CCCN(S(=O)(=O)c3cnc[nH]3)C2)cc1 (stereo not drawn) | -0.24 | 0.1 | 0 | 96* | 0.087 | 92*
O=C(O)C[C@H]1c2ccc(C(F)(F)F)cc2S(=O)(=O)N1Cc1ccccc1 | nt | nt | nt | nt | -1.7 | nt
COC(=O)CNC(c1ccccc1)c1cc(C)ccc1NC(=O)CNC(=O)OCc1ccccc1 (stereo not drawn) | nt | 0.2 | 0.1 | 94* | 0.33 | 82*
CC(=O)c1cc(-c2ccccc2)n(CC(=O)NC2CCCC2)c1C | nt | 0.8 | 0.8 | 22 | -0.03 | 17
CCn1c(=NC(=O)CN2C(=O)CCC2=O)sc2c(C)cc(C)cc21 | -0.66 | 0.8 | 1.8 | -76 | 1.5 | 17
CCOc1ccccc1Nc1nc(-c2sc(NC(=O)c3ccco3)nc2C)cs1 | nt | 1 | 0.4 | 59* | 0.98 | 4
COc1ccc2[nH]c(C)c(CCN3C(=O)C4CC=CCC4C3=O)c2c1 (stereo not drawn) | -0.051 | 0 | 0.4 | 58* | 0.57 | 97*
Cc1nn(CCCC(=O)Nc2sc3c(c2C#N)CCC3)c(C)c1[N+](=O)[O-] | nt | 0.7 | 0.6 | 41 | -0.18 | 30
CCOc1ccccc1C1C(C#N)=C(N)Oc2cc(C)n(C)c(=O)c21 (stereo not drawn) | nt | 1 | 1 | -3 | 0.11 | 4
Cc1ccc2nc3sc(C(=O)N4CCOCC4)c(N)c3cc2c1 | -5.5* | 0.8 | 0.9 | 12 | -0.074 | 21
CC(C)NC(=S)NN(c1ccccc1)c1ccccc1 | nt | 0.4 | 0.5 | 51* | 0.015 | 62*
CCOC(=O)N1CCC(NC(=O)CN2C(=O)CCSc3ccccc32)CC1 | -0.72 | 0.9 | 0.9 | 8 | 0.21 | 12
S=C(NCCc1ccccc1)Nc1ccc(Cl)cc1Cl | nt | 0.1 | 0.5 | 46 | 0.28 | 86*
NC(=O)NC(=O)COC(=O)c1ccccc1Oc1ccccc1 | -0.065 | 0.9 | 1 | 0 | -0.89 | 15
O=S(=O)(Cc1cccc(F)c1)c1c[nH]c2ccccc12 | -0.36 | 0 | 0.2 | 81* | -0.12 | 100*
